Source: PubChem BioAssay (NCI)
The panel holds about 79,000 compounds, 15% with a hit somewhere; the sample as a whole holds those more often. Cut-off read from the data, not from the text of the source: active = growth inhibition above about 70%; inactive = the rest.

Assays:
[1] = NCI Yeast Anticancer Drug Screen. Data for the rad50 strain (AID 155);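 note: 0% = growth of vehicle-only cultures of the same strain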; settings: S. cerevisiae rad50 strain growth inhibition; at 50.0 µM; stronger effect = higher value
Procedure, shortened: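 DNA repair mutant yeast, compound exposure, growth read-out; inhibition is taken relative to vehicle.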

[2] = NCI Yeast Anticancer Drug Screen. Data for the mec2-1 strain (AID 157); settings: S. cerevisiae mec2-1 strain, at 50.0 µM, stronger effect = higher value
Procedure, shortened: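 Growth inhibition is read against vehicle-treated controls after compound exposure of the mec2-1 yeast strain, which is defective in DNA damage repair or cell cycle control.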

[3] = NCI Yeast Anticancer Drug Screen. Data for the sgs1 mgt1 strain (AID 161);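 note: 0% = growth of cultures given vehicle only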; settings: S. cerevisiae sgs1 mgt1 strain, at 50.0 µM, stronger effect = higher value
Procedure, shortened: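 Compounds are added to genetically altered yeast, and growth is compared with cultures given vehicle alone to give percent inhibition.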

[4] = NCI Yeast Anticancer Drug Screen. Data for the cln2 rad14 strain (AID 165);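 note: 0% = growth equal to vehicle treated cultures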; settings: S. cerevisiae cln2 rad14 strain, at 50.0 µM, stronger effect = higher value
Procedure, shortened: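 Growth inhibition, relative to vehicle-treated controls, is the read-out. The test organism is a yeast strain with defined genetic alterations, cln2 rad14.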

[5] = NCI Yeast Anticancer Drug Screen. Data for the bub3 strain (AID 167); settings: S. cerevisiae bub3 mutant strain, at 50.0 µM, stronger effect = higher value
Procedure, shortened: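 In this screen, a yeast mutant lacking normal mitotic checkpoint function is challenged with compound. Relative growth versus vehicle gives the inhibition value.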

[6] = NCI Yeast Anticancer Drug Screen. Data for the mlh1 rad18 strain (AID 175); settings: S. cerevisiae mlh1 rad18 strain growth inhibition; at 50.0 µM; stronger effect = higher value
Procedure, shortened: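 Cells of a genetically altered yeast strain, deficient in DNA damage repair, were treated with compound. Their growth was then compared with that of vehicle-treated cultures to give inhibition.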

Measured: growth inhibition

ON=C(c1ccccc1)c1ccccc1
inactive: [1] -0.15% | [2] -3.8% | [3] -2.05% | [4] -7.2% | [5] -1.95% | [6] -2.95%

C=CCN=C(N)SCCN(CCSC(N)=NCC=C)C(N)=O
inactive: [1] 36.1% | [2] 10.7% | [3] 36.2% | [4] 34.2% | [5] 4.05% | [6] 13.1%

C=C(C)[N+]([O-])=NC
inactive: [1] -6.75% | [2] 3.5% | [3] -2.8% | [4] 30.1% | [5] -10.8% | [6] 0.75%

O=C(OCC1OC(Br)CC(OC(=O)c2ccc([N+](=O)[O-])cc2)C1OC(=O)c1ccc([N+](=O)[O-])cc1)c1ccc([N+](=O)[O-])cc1 (stereo not drawn)
inactive: [1] 6.9% | [2] 9.95% | [3] 18.1% | [4] -22.4% | [5] -8.95% | [6] 35.5%

CC(=O)OC1C(=C(Br)Br)C(COC(=O)c2ccccc2)OC1n1cnc2c(NC(=O)c3ccccc3)ncnc21 (stereo not drawn)
inactive: [1] 8.3% | [2] 8.8% | [3] 10.4% | [4] 0.1% | [5] 16.9% | [6] 25.9%

O=C1Nc2ccccc2C12CCNC2Cc1ccccc1 (stereo not drawn)
inactive: [1] -17.2% | [2] -12.2% | [3] -11.8% | [4] 19.8% | [5] -8.55% | [6] -21.4%

c1ccc2c(N=C(Nc3cccc4ccccc34)c3cccc4ccccc34)cccc2c1
inactive: [1] 20.4% | [2] 19.6% | [3] 35.8% | [4] 28.9% | [5] 17.3% | [6] 13.6%

CC(C)=CC1C(COC(=O)c2ccccc2Cl)C1(C)C (stereo not drawn)
inactive: [1] 1% | [2] -8.3% | [3] -2.9% | [4] -27.9% | [5] -12.4% | [6] 18.8%

COc1cc(CNc2nc3ccccc3nc2C(=O)O)cc(OC)c1OC
inactive: [1] 10.3% | [2] 3.05% | [3] -8.75% | [4] 5.1% | [5] -2.15% | [6] -0.4%

OCCN(CCO)c1cc(/C=C/c2cccc3ccccc23)nc2ccccc12
inactive: [1] 56.9% | [2] 11.3% | [3] 39.6% | [4] 3.85% | [5] -6.5% | [6] 37.4%

CCC1C(=O)N(C)c2ccccc21 (stereo not drawn)
inactive: [1] -2.15% | [2] -9.6% | [3] -10.1% | [4] 1.55% | [5] -19.3% | [6] 13.2%

CC12CCC(=O)C=C1CCC1C2CCC2(C)C(C(=O)Cn3c(=O)[nH]cc(F)c3=O)CCC12 (stereo not drawn)
inactive: [1] 19.9% | [2] 1.85% | [3] 25.9% | [4] 8.85% | [5] 6.55% | [6] 11%

COc1cc(C2CC(C)=C(C)CC2C(=O)O)cc(OC)c1OC (stereo not drawn)
inactive: [1] 1.55% | [2] 22.4% | [3] 7.25% | [4] 30.1% | [5] 10.4% | [6] 19.8%

O=C(CCCC(=O)N/N=C/c1cc(Cl)ccc1[N+](=O)[O-])N/N=C\c1cc(Cl)ccc1[N+](=O)[O-]
inactive: [1] 20.7% | [2] 12.1% | [3] 11.1% | [4] 10.7% | [5] -1.9% | [6] 7%

CC(C)(C)C(=O)CC(=O)C(F)(F)C(F)(F)C(F)(F)F.CC(C)(C)C(=O)CC(=O)C(F)(F)C(F)(F)C(F)(F)F.CC(C)(C)C(=O)CC(=O)C(F)(F)C(F)(F)C(F)(F)F.[Eu]
inactive: [1] 9.65% | [2] 39.4% | [3] 21.2% | [4] 39.5% | [5] 39.8% | [6] -1.2%

CCN(CC)CCNc1ccc(OC)c2sc3ccccc3c(=O)c12
inactive: [1] 53.6% | [2] 25.4% | [3] 20.9% | [4] -7.85% | [5] 40.4% | [6] 24.6%

C=C1C(=O)OC2CC(C)C3CC(O)OC(OCC)C3(C)CC12 (stereo not drawn)
inactive: [1] 24.1% | [2] 20.3% | [3] 12.4% | [4] 22.8% | [5] 32.2% | [6] -16.8%

CC1(C)OC2OC(C3COS(=O)O3)C(Cl)C2O1 (stereo not drawn)
inactive: [1] -2% | [2] 2.45% | [3] -1.4% | [4] -48.8% | [5] -0.7% | [6] 8.6%

CCc1ccccc1NC(=O)N1CCOCC1
inactive: [1] -8.45% | [2] -27.9% | [3] -1.55% | [4] 3.05% | [5] -4.15% | [6] -7.15%

CCOC(=O)C(C#N)C(=O)c1ccccc1-c1ccccc1[N+](=O)[O-] (stereo not drawn)
inactive: [1] 7.9% | [2] 1.1% | [3] 3.35% | [4] -9.4% | [5] -13.2% | [6] 5%

CC(=O)Nc1cc([N+](=O)[O-])c2[nH]c(=O)c3ccccc3c2c1
inactive: [1] -7.7% | [2] -6.7% | [3] -12.4% | [4] -9.45% | [5] -3.2% | [6] -0.15%

Cc1cc2c(cc1C)[n+](=O)c(C(=O)CC(=O)C(=O)Nc1ccccc1C)c(C)n2[O-]
inactive: [1] 37% | [2] 46.5% | [3] 3.8% | [4] 30.4% | [5] 47.3% | [6] 9.3%

CN(C)CCCNC(=S)S
inactive: [1] -17% | [2] -28.6% | [3] 5.25% | [4] 11.2% | [5] -22.1% | [6] -4.35%

Cc1ccc(C(=O)CSC2=NCCN2)cc1Cl
inactive: [1] -9.75% | [2] -21.8% | [3] -12.6% | [4] -2.2% | [5] -11.9% | [6] 19.2%

CCOC(=O)CCNc1nc(N)nc(C)c1NC=O
inactive: [1] -11.9% | [2] 5.55% | [3] -16.5% | [4] 9.7% | [5] 5.9% | [6] 16.9%

COC1OC(CO)C(O)C2OCCOCCOC3C(OC)OC(CO)C(O)C3OCCOCCOC12 (stereo not drawn)
inactive: [1] -2.65% | [2] -4.4% | [3] 5.9% | [4] -7.7% | [5] -0.5% | [6] 18.5%

CCCCCCCCCCCCCCCCOCC(COS(C)(=O)=O)OS(C)(=O)=O (stereo not drawn)
inactive: [1] 20% | [2] 2.15% | [3] 12.2% | [4] 33.3% | [5] 7.9% | [6] 1.5%

O=C1CCC2CCc3cccc1c32 (stereo not drawn)
inactive: [1] 0.15% | [2] -7.75% | [3] -12.3% | [4] -19.4% | [5] -18.6% | [6] 3.05%

S=C1Nc2ccccc2C2CC=NN12 (stereo not drawn)
inactive: [1] -1.75% | [2] -4.15% | [3] 10.6% | [4] -30% | [5] -44.6% | [6] 29.4%

CCc1cccc(CC)c1NC(=O)CC1SC(N)=NC1=O (stereo not drawn)
inactive: [1] -4.45% | [2] -19.2% | [3] -1.95% | [4] 9.8% | [5] 15.7% | [6] -24.9%

Cc1cc2c(C)nn(Cc3ccccc3Cl)c2c(C#N)c1C
inactive: [1] 32.5% | [2] -1.6% | [3] 43% | [4] 23.9% | [5] 26.9% | [6] 44.4%

ClC1CCCCC1
inactive: [1] -12.8% | [2] -2.55% | [3] -0.35% | [4] -7.95% | [5] -7.2% | [6] -31.2%

C/C(=N/NC(=S)Nc1ccccc1Cl)c1cccc(/C(C)=N\NC(=S)Nc2ccccc2Cl)n1
inactive: [1] 39.4% | [2] 16.9% | [3] 39.8% | [4] 6.3% | [5] 32.1% | [6] 24.7%

Cc1cc(-c2cc(C)on2)no1
inactive: [1] -44.7% | [2] -2.75% | [3] -15.9% | [4] -30.1% | [5] -6.15% | [6] -3.25%

Clc1ccc(-n2ncc3c2-c2ccccc2CCC3)cc1
inactive: [1] 31.4% | [2] -6.5% | [3] 3.5% | [4] 4.85% | [5] 48.2% | [6] 34.3%

Cc1c2c(C#N)nccc2c(C)c2c1c1ccccc1n2Cc1ccccc1
inactive: [1] 33.5% | [2] 14.1% | [3] -8.3% | [4] 20.9% | [5] -28.7% | [6] -45.6%

O=C(Nc1cc2cc([N+](=O)[O-])ccc2oc1=O)c1cccs1
inactive: [1] -12.2% | [2] -30.7% | [3] -6.8% | [4] 4.85% | [5] -40.2% | [6] -15.6%

c1ccc([Si]2(c3ccccc3)[Si](c3ccccc3)(c3ccccc3)[Si](c3ccccc3)(c3ccccc3)[Si]2(c2ccccc2)c2ccccc2)cc1
inactive: [1] 6% | [2] -1.4% | [3] -35% | [4] -1.45% | [5] -0.45% | [6] 3.75%
